# According to PubChem BioAssay AID651551 (Sanford-Burnham Center for Chemical Genomics, 2012):
# Assay: GAPDH versus PEG-3 reporter suppression – cell-based, luminescence, counter-screen for PEG-3 promoter inhibitor project, SAR follow-up (AID 651551)
# Conditions: HeLa PEG-Prom / GAPDH luciferase reporter, 6 or 24 h, run 1, 24 h; at 99 µM (top of the series)
row,Compound,inhibition % (higher = more inhibition) [%]
1,Cc1cc(NC(=O)c2ccccc2C)n(-c2nc3ccccc3[nH]2)n1,57.6
2,COc1ccc(-n2nc(C(=O)NCC(=O)Nc3cc(OC)c(OC)c(OC)c3)c3ccccc3c2=O)cc1OC,69.6
3,COCCCNC(=O)c1ccc(Cn2c(=O)c3ccccc3n(Cc3ccccc3C#N)c2=O)cc1,73.3
4,CCCn1nc(C(=O)Nc2nc3ccccc3s2)c2ccccc2c1=O,37.5
5,COc1ccc(Cl)cc1Nc1nc(-c2sc(NC(=O)c3ccccc3)nc2C)cs1,74.9
6,O=C(Nc1nc2ccccc2s1)c1nn(-c2ccccc2)c(=O)c2ccccc12,40.7
7,O=C(Nc1nc(-c2ccccc2)cs1)c1nn(-c2ccccc2)c(=O)c2ccccc12,23.5
8,O=C(Nc1nccs1)c1nn(-c2ccccc2)c(=O)c2ccccc12,38.3
9,COc1ccc(-n2nc(C(=O)NCC(=O)Nc3cccc(OC)c3)c3ccccc3c2=O)cc1,28.1
10,Cc1ccc(Cl)cc1Nc1nc(-c2sc(NC(=O)c3ccco3)nc2C)cs1,78
11,Cc1nc(NC(=O)c2ccccc2)sc1-c1csc(Nc2ccccc2)n1,92
12,Cc1cc(NC(=O)c2ccccc2)n(-c2nc3ccccc3[nH]2)n1,14.1
13,Cc1nc(NC(=O)c2ccccc2)sc1-c1csc(Nc2cccc(Cl)c2C)n1,43.1
14,CCCn1nc(C(=O)Nc2nc(-c3ccccn3)cs2)c2ccccc2c1=O,73.2
15,CCn1nc(C(=O)Nc2nc(-c3ccccn3)cs2)c2ccccc2c1=O,32.8
16,Cc1nc(NC(=O)c2ccccc2)sc1-c1csc(Nc2ccccc2Cl)n1,22.6
17,COc1ccc(-n2nc(C(=O)NCC(=O)Nc3ccc(OC)c(OC)c3)c3ccccc3c2=O)cc1,84.2
18,Cc1cc(NC(=O)c2ccccc2)n(-c2nc3ccccc3n2C)n1,6.34
19,COc1ccccc1Nc1nc(-c2sc(NC(=O)c3ccco3)nc2C)cs1,68.4
20,CCCn1nc(C(=O)Nc2nc(-c3ccncc3)cs2)c2ccccc2c1=O,88.9
21,CCn1cc(C(=O)NCc2ccco2)c(=O)c2cc(S(=O)(=O)N3CCCC3)ccc21,56.3
22,Cc1cc(NC(=O)c2cccc(C)c2C)n(-c2nc3ccccc3[nH]2)n1,27.5
23,Cc1cc(NC(=O)c2ccccc2C(F)(F)F)n(-c2nc3ccccc3[nH]2)n1,97.3
